# Only some compounds are listed: those with a hit (about 32% of all), similar ones and a draw of the others.
# PostGolgi yeast: phenotypic screen on post-Golgi transport, primary screen; 98,000 compounds, 0.9% hits; inhibition, % at 10 µM; post-Golgi transport phenotypic cell assay; AID 739, 2007;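 note: yeast cells grown in 1536-well plates; yeast grown about 18 h at 30C before absorbance read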
# CYP2C19 inhib: blockers of cytochrome P450 2C19 activity – biochemical, luminescence, ADME assay, primary screen. P33261. CYP2C19 Supersomes, luciferin-H EGE luminescence, 30 min. inhibition, % at 5 µM. 96,000 compounds, 21% hits. AID 778, 2007;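 active = CYP2C19 inhibition above a set limit at 5 µM in the primary screen, cut at about 50% in these data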;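 note: plate controls were negative control wells for no effect and 2.5 mM tranylcypromine positive control for full effect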
# Target sequence (P33261 whole entry, looked up): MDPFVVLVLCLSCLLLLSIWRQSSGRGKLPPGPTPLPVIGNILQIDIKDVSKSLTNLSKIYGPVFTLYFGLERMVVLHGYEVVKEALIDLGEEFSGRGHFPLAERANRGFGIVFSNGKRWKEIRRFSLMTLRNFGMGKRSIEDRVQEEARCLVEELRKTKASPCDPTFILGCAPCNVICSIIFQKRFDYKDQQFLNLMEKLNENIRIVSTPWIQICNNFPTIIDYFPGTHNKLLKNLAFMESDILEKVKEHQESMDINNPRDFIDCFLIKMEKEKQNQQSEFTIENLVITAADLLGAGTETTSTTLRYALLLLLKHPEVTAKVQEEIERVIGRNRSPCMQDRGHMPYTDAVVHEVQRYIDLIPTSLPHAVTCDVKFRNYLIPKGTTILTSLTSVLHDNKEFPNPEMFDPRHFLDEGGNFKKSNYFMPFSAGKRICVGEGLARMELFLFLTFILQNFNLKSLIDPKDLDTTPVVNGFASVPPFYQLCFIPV
# CYP2C9 act: human CYP2C9 activators, primary screen, biochemical, luminescence. AID 1024, 2008. activation factor at 5 µM. 96,000 compounds, 1.4% hits. recombinant CYP2C9, luciferin-H conversion; active compounds read high; factor 1 = untreated enzyme, 0 = blocked;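 active = activation factor of 2 or more for CYP2C9 at a 5 µM dose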;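 note: 0 = sulfaphenazole-blocked wells and 1 = vehicle-only wells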
# PostGolgi ctrl: growth inhibition of yeast control strain, primary screen, counter-screen for post-Golgi transport modulator project; efflux-deficient yeast background strain, growth absorbance A615, 16 h; inhibition, % at 10 µM; 98,000 compounds, 5% hits
# CYP2C19 activ: human CYP2C19 activators, primary screen, biochemical, luminescence; Cytochrome P450 2C19 (Homo sapiens), P33261; recombinant CYP2C19, luciferin-H EGE luminescence; active compounds read high; 0 = fully inhibited enzyme, 1 = untreated enzyme; activation factor at 5 µM; 96,000 tested, under 10 active; AID 1025, 2008;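 active = activation factor of at least 2 at 5 µM in the primary screen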;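 note: 0 = wells with 2.5 mM tranylcypromine and 1 = vehicle-only wells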
# CYP2C9 inh: blockers of cytochrome P450 2C9 activity – biochemical, luminescence, ADME assay, primary screen. P11712. CYP2C9 Supersomes, luciferin-H conversion. inhibition, % at 5 µM. 96,000 compounds, 20% hits. AID 777, 2007;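 active = blocking of liver enzyme CYP2C9 beyond about 50% at 5 µM, limit read from the data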
# Active calls of the source: *; . = not tested or not shown. Cut-off read from the data, not from the text of the source, unless noted: active = inhibition above about 30%; inactive = the rest.
SMILES,PostGolgi yeast,CYP2C19 inhib,CYP2C9 act,PostGolgi ctrl,CYP2C19 activ,CYP2C9 inh
Nc1nonc1-c1nc2ccccc2n1CC(=O)NC1CCCC1,4,52*,0.7,7,0.5,33
CC(=O)c1sc(NC(=O)C2(F)C(F)(F)C(F)(F)C(F)(F)C(F)(F)C2(F)F)nc1C,-1,-6,0.2,22,1.1,85*
O=C1CSC(c2ccccn2)N1c1cccc(Cl)c1 (stereo not given),-2,3,1,13,1,0
COc1ccc(N2CCN(C(c3cccc(OC)c3OC)c3nnnn3C3CCCC3)CC2)cc1 (stereo not given),3,80*,0.3,10,0.2,73*
CCn1c(NN)nc2sc3c(c2c1=O)CCC3,22,75*,0.2,11,0.3,79*
N#Cc1nc(-c2cccs2)oc1NCCCN1CCOCC1,-14,41,0.8,2,0.6,25
COc1ccccc1CC(=O)Nc1ccc(-c2nnc(-c3ccco3)o2)cc1,-1,23,0.8,15,0.8,23
CCC(Sc1ccccn1)C(=O)Nc1nnc(C)s1 (stereo not given),8,56*,0.4,-13,0.4,63*
CS(C)(=O)=NS(=O)(=O)c1ccc(Cl)cc1,-5,7,1.1,3,0.9,-6
COc1cc(CNC2CCCCCC2)cc(OC)c1,11,37,1,21,0.6,-1
CC(=O)Cc1nsc(NC(=O)c2ccc(COc3ccccc3)o2)n1,0,19,0.4,0,0.8,57*
CCOC(=O)C(Cc1ccc(NC(=O)/C(=C/c2ccc(OC(C)=O)cc2)NC(C)=O)cc1)N1C(=O)c2ccccc2C1=O (stereo not given),4,27,0.4,1,0.7,60*
CC1CCN(C(=S)NCCc2ccccc2)CC1,3,73*,0.6,9,0.3,39
Cc1ccc(S(=O)(=O)NCCSc2nnnn2-c2ccc(C(N)=O)cc2)cc1,4,24,0.6,11,0.8,36
CC(C)(C)c1csc(NC(=O)Cn2cnc3ccccc3c2=O)n1,1,-8,0.9,1,1.1,12
CCc1ccc(NC(=O)C(C)Oc2nnc(-c3cccs3)c(-c3cccs3)n2)cc1 (stereo not given),-4,-14,0.3,2,1.1,68*
CCOC(=O)c1c(C)[nH]c(C)c1C(=O)CN1C(=O)NC(CC(C)C)C1=O (stereo not given),3,59*,0.9,7,0.4,14
Cc1cc(Cl)c(OCCCNCc2ccccc2)c(Br)c1,-2,57*,1,8,0.4,-4
Cc1csc(NC(=O)CCc2nc3ccccc3s2)n1,0,83*,1.8,1,0.2,-77
Cc1nnc2c(NC(C)C)nc3ccccc3n12,3,2,0.6,2,1,37
O=C1[C@@H]2C(c3ccccc3Cl)=NO[C@@H]2C(=O)N1Cc1ccccc1,9,99*,0.3,5,0,73*
CCOc1ccc(NC(=O)CCN2CCN(c3ccccc3)CC2)cc1,7,8,0.7,1,0.9,33
CC1Cc2ccccc2N1S(=O)(=O)c1cccs1 (stereo not given),0,81*,1,7,0.2,4
COc1ccc(OC)c(C(=O)CSc2nnc(Cc3cccs3)n2C)c1,9,89*,0.6,-4,0.1,36
CC(C)Cn1c(-c2ccc(F)cc2)n[nH]c1=S,-6,86*,0.8,22,0.1,19
SMILES,PostGolgi yeast,CYP2C19 inhib,CYP2C9 act,PostGolgi ctrl,CYP2C19 activ,CYP2C9 inh
C=C(C)COc1ccc(-c2nc(N)ncc2Oc2ccccc2OCC)c(O)c1,3,80*,0.1,3,0.2,92*
O=C(Cn1cnc2ccccc2c1=O)NC1CCCc2ccccc21 (stereo not given),-2,0,1,19,1,4
CCc1ccc2[nH]c(=O)c(CN(CCN3CCOCC3)C(=O)Nc3ccccc3F)cc2c1,4,50,0.5,-2,0.5,52*
COc1cc2c(cc1OC)CN(C(=O)CC1CC3CCC1C3)CC2 (stereo not given),-4,20,0.9,10,0.8,10
COC(=O)c1ccccc1NC(=O)CSc1nnc(-c2ccncc2)o1,-1,68*,0.6,10,0.3,39
COc1ccc(S(=O)(=O)N2CCC(N3CCCCC3)CC2)cc1,-2,8,1.1,8,0.9,-7
COc1ccc(N2CCn3c2nc2c3c(=O)n(CCc3ccccc3)c(=O)n2C)cc1,.,15,0.9,.,0.8,7
CCc1ccccc1NC1=NCC(=O)N1Cc1ccc(OC)cc1,6,40,0.9,9,0.6,14
CN(C)S(=O)(=O)c1ccc(NC(=O)c2cccnc2)cc1,8,28,0.7,-4,0.7,30
CCNc1nc(N2CCOCC2)nc(N(c2ccccc2)c2ccccc2)n1,-5,1,1,9,1,4
Cc1ccc(CCNC(=O)C2CCN(c3nn4c(=O)cc(C)nc4s3)CC2)cc1,-1,21,0.7,15,0.8,28
O=C(NNC(=O)c1sccc1-n1cccc1)c1ccc(Cl)cc1,11,6,2.7*,4,0.9,-171
CCOC(=O)Cc1csc(NC(=O)c2csc3c2CCCC3)n1,-15,65*,0.3,2,0.4,75*
COc1cc(NC(=O)Cc2nn(C)c(=O)c3ccccc23)cc(OC)c1,-1,35,0.1,3,0.7,86*
CCn1c2ccccc2c2cc(NC(=O)COc3ccc(OC)cc3)ccc21,-6,65*,1.2,8,0.4,-19
CCOC(=O)C1CCN(S(=O)(=O)c2ccc(OC)c(OC)c2)CC1,-1,46,1.2,-7,0.5,-17
O=C1C2CCCN2C(c2ccc(Br)cc2)N1c1ccc(F)cc1 (stereo not given),1,66*,0.8,8,0.3,21
COC(=O)c1ccc(-c2ccco2)n1Cc1ccccc1Cl,-4,16,0.4,1,0.8,63*
CCCCOCCCNC(=O)CCCOc1ccccc1,-1,20,0.9,6,0.8,11
